SARS PLP yeast: SARS-CoV PLP inhibition in yeast. S. cerevisiae expressing SARS-CoV PLpro, growth rescue. Potency, µM (top dose mostly 32.9 µM), for inactives: top-dose activity, positive = growth rescue, actives largely listed as activators. actives 0.19% (n = 330,000). AID 485353; calls by dose curve; further: potency means the concentration at half of the fitted maximal effect; 0% is about no effect; nearly all actives have a fitted effect of over 55% in size
Shiga inhibitor: inhibitors of Shiga toxin in Vero cells; Vero cells, Shiga toxin protein synthesis inhibition reporter; inhibition, % at 38.7 µM; actives 9.2% (n = 290,000); AID 2315; in the data active means inhibition mostly above about 28%, no sharp cut-off; inactive means mostly below about 43%; further: 0% is about no effect
Pf growth 96h: inhibits malaria parasite growth, 96 h; actives 6.9% (n = 320,000); Potency, µM (top dose mostly 28.7 µM), for inactives: at the top dose activity change, negative = inhibition, hits mostly inhibitors; P. falciparum luciferase reporter growth, 96 h; AID 504834; further: potency means the concentration at half of the fitted maximal effect; on the % scale 0 is the no-effect control and ±100 the full control effect
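Erythrocytes infected with luciferase-expressing P. falciparum were dispensed at 2% hematocrit and 0.05% parasitemia (final), then incubated with compounds 96 hours at 37 C in 5% CO2. Luminescence after detection reagent addition reported growth.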
NS1 function inh: inhibitors of influenza NS1 protein function. Potency, µM (series often up to 46.1 µM), inactives show at the top dose activity, positive = more growth. actives 0.4% (n = 270,000); calls by dose curve; further: potency means the concentration at half of the fitted maximal effect; actives are rising curves; nearly all actives have a fitted effect of over 50% in size
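Recovery from NS1-induced slow growth read by OD600 in budding yeast switched to galactose assay medium (pH 6.0, -URA) at 1:100 dilution. Compound 23 nl per well; the matching strain lacking NS1 serves as control.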
Pf growth 48h: P. falciparum growth inhibition at 48 hours (one generation) | P. falciparum luciferase growth in erythrocytes, 48 h | Potency, µM (highest dose often 28.7 µM), for the others: top-dose activity change, negative = inhibition, actives largely listed as inhibitors | actives 5.9% (n = 310,000) | AID 504832; further: potency means the concentration at half of the fitted maximal effect; on the % scale 0 is the no-effect control and ±100 the full control effect
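First compound was added to culture medium, then infected red cells at 0.1% parasitemia and 2% hematocrit (final). After incubation at 37 C under 5% CO2, luciferase detection reagent was dispensed and light output recorded.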
CHX counter: counter-screen for Shiga toxin inhibitors: cycloheximide protein synthesis inhibition. actives 12% (n = 300,000). max response, %. AID 2314. cell reporter, cycloheximide protein synthesis inhibition counterscreen; in the data active means max response mostly above about 13%, no sharp cut-off; inactive means mostly below about 14%; further: read at 38.3 µM for the half of the compounds with a filed dose; 0% is about no effect
* = called active by the depositor; ? = inconclusive; / = no result given; [ ] = remark or other dose. An excerpt weighted towards active compounds, which were near 21% of everything screened. Unless noted, the call rests on the fitted dose curve; in most records, active means well fitted inhibition curve with a large enough effect; inconclusive means small, poorly fitted or top-dose-only effect, or another doubt; inactive means no such curve, though single readings can be large or run the other way.

SMILES	SARS PLP yeast	Shiga inhibitor	Pf growth 96h	NS1 function inh	Pf growth 48h	CHX counter
O=C(CN(C(=O)c1csnn1)c1ccc(Br)cc1)NC1CCCCC1	2%	13	19%	-1%	-9%	-3
CCN(CC)C(=N)/C(C#N)=N/Nc1ccccc1	0%	93*	41%	-4%	67%	39*
O=C1CCC(C(=O)N2CCCCO2)CN1CCc1ccccc1 (configuration not stated)	-1%	81*	?	-10%	27%	42*
CCOC(CNC(=O)c1cccn2c(=O)c3c(C)c(C)sc3nc12)OCC	0%	-4	13µM*	9%	6.6µM*	-2
O=C(O)C[O][Sb][O]CC(=O)O	/	/	/	3%	/	/
C/C(=N\NC(=O)c1ccccc1O)c1c(O)cc(C)oc1=O	-13%	27	?	-128%	52%	28*
Cc1ccc(C(=O)NCc2n[nH]c(=S)n2-c2ccccc2)cc1[N+](=O)[O-]	1%	-9	?	/	-19%	9
O=C(Nc1cccnc1)c1sc(Nc2ccccc2F)nc1-c1ccccc1	0%	40	24%	/	-8%	-7
O=C1CCN(Cc2ccccc2)CCN1CCSc1ccccc1	11%	41*	147%	-2%	125%	42*
COc1cc(NC(=O)Cc2ccc(OC)c(S(=O)(=O)N3CCOCC3)c2)c(OC)cc1Cl	-4%	14	15µM*	-16%	?	-1
CC(=O)CSc1nc2ccccc2o1	-19%	57*	-23%	10%	130%	27*
O=c1cnn(Cc2c(Cl)cccc2Cl)c2ccccc12	-13%	-4	9.3µM*	-10%	13µM*	-3
CC(=O)N1c2ccc(S(=O)(=O)NCC3CCC(C(=O)N(C)Cc4ccccc4)CC3)cc2CC1C (configuration not stated)	1%	2	?	-5%	13µM*	1
O=C1NC(=S)N/C1=C/c1cccnc1	2%	-5	?	-35%	1%	-6
Cc1cccc2c(=O)c(C(=O)NCc3ccc(F)cc3)c[nH]c12	3%	/	3%	16%	?	-4
O=S(=O)(c1ccc2c(c1)OCCO2)N1CCC(O)(c2ccc(Cl)cc2)CC1	-14%	10	9.3µM*	-35%	9%	-3
CCCN(CCC)C(=O)c1oc2ccccc2c1NC(=O)Cc1cccc(OC)c1	-2%	-2	16%	-6%	?	3
O=C(Nc1ccc(Cl)cc1C(F)(F)F)c1ccc(Cl)cc1	-4%	32	106%	-5%	35%	16*
O=C(COCc1cc(-c2cccs2)on1)NC1CCCCC1	-4%	-6	18%	-12%	13%	7
Nc1ccc2nc(CCCCCCCCc3nc4ccc(N)cc4[nH]3)[nH]c2c1	2%	-14	6%	/	7.4µM*	-1
CCOc1ccc(-c2[nH]ncc2-c2ccccc2)c(O)c1	-8%	2	7.4µM*	-73%	?	-4
O=C(CN1C(=O)COc2ccccc21)NC1CCCC1	1%	-18	16%	-3%	1%	-6
COc1ccc(S(=O)(=O)CCC(=O)NCCc2ccc(C)cc2)cc1	-8%	-6	/	-1%	6%	-3
COc1cccc(CNc2ccccn2)c1O	-6%	/	62%	14%	16%	34*
CC1=C(C(=O)OCc2ccccc2)C(c2cccc([N+](=O)[O-])c2)NC(=O)N1C (configuration not stated)	3%	-15	?	22%	0%	-3
SMILES	SARS PLP yeast	Shiga inhibitor	Pf growth 96h	NS1 function inh	Pf growth 48h	CHX counter
COc1ccc2[nH]c(=O)c(CN(Cc3cccnc3)C(=S)NCC3CCCO3)cc2c1 (configuration not stated)	-1%	-8	?	-4%	0%	1
CO[C@H]1C[C@@H]2CC[C@@H](C)[C@@](O)(O2)C(=O)C(=O)N2CCCC[C@H]2C(=O)O[C@H]([C@H](C)C[C@@H]2CC[C@@H](OC(=O)C(C)(CO)CO)[C@H](OC)C2)CC(=O)[C@H](C)/C=C(\C)[C@@H](O)[C@@H](OC)C(=O)[C@H](C)C[C@H](C)/C=C/C=C/C=C/1C	/	/	-15%	/	13%	/
C=C1C(=O)O[C@@]23[C@H]1CC[C@@H](C)[C@@H]2CC[C@@]1(C)O[C@@H]31	4%	/	/	/	/	/
CCOc1ccccc1NC(=O)N1CCCN(c2ncccc2C#N)CC1	1%	-12	-4%	-5%	?	-4
CC(=O)c1ccc(NC(=O)c2noc3c2CCC3)cc1	1%	64*	?	/	-16%	10
O=C(Nc1cccc(F)c1)N1CCN(C(=O)c2ccco2)CC1	-5%	-9	-24%	11%	0%	2
O=c1nc2c(-c3ccccc3F)n[nH]n2c2ccccc12	2%	80*	?	-50%	80%	20*
COc1ccc(/C=C(/C#N)C(=O)NC2CCCCC2)cc1Br	-7%	21	?	3%	?	-4
